From PubChem BioAssay (NCATS)
Results filed as inconclusive are left out. Entries that show only a call come without a potency. Active and inactive are the calls of the source. Calls follow the shape of the dose curve; as a rule, active = well fitted curve in the direction sought with a large enough effect; inconclusive = small, poorly fitted or top-dose-only effect, or another doubt; inactive = no such curve, though single readings can be large; an effect the other way counts as inactive or inconclusive.

Assay: qHTS of pediatric cancer cell lines to identify multiple opportunities for drug repurposing: Primary screen for RD cells (AID 1347104); also: nearly all actives have a fitted effect of over 55% in size; also: potency is read from the fitted curve at half-maximal effect
Settings: RD rhabdomyosarcoma viability, CellTiter-Glo luminescence, 48 h; series mostly up to 46 µM
In short: (§1)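 Following a 5-hour attachment period, cells at 500-1,000/well received compounds and were cultured for 48 hours. CellTiter-Glo was added and luminescence read to estimate viable, metabolically active cells.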
With `CC1(C)CC(=O)c2c(C(F)(F)F)nn(-c3ccc(C(N)=O)c(NC4CCC(O)CC4)c3)c2C1` (stereo not given) the Potency was 0.0743 µM (active). With `c1cc(OCCN2CCCCC2)cc(-c2n[nH]c3ccc(-c4ncn[nH]4)cc23)c1` the Potency was “inactive”. With `COc1ccc2c(c1)CC[C@H]1[C@@H]2CC[C@]2(C)[C@@H](NCCCCCCN3C(=O)C=CC3=O)CC[C@H]12` the Potency was “inactive”. In the case of `COC(=O)N1CCN(Cc2cccc(NC(=O)Nc3ccc(C)nc3)c2F)CC1`, the Potency is reported as “inactive”. With `COc1cc(F)c(C(C)C)cc1-c1ccc(C(F)(F)F)cc1CN1C(=O)O[C@H](c2cc(C(F)(F)F)cc(C(F)(F)F)c2)[C@@H]1C` the Potency was “inactive”. In the case of `COc1cc(N2CCN(C)CC2)ccc1Nc1nc(N)c(C(=O)c2c(Cl)cccc2Cl)s1`, the Potency is reported as 29.6 µM (active). In the case of `Nc1ccn([C@@H]2O[C@H](CO)[C@@H](O)[C@H]2O)c(=O)n1`, the Potency is reported as “inactive”. For `C[C@H]1COC2=C1C(=O)C(=O)c1c2ccc2c1CCCC2(C)C`, the Potency was “inactive”. For `COc1cc2nccc(Oc3ccc(NC(=O)Nc4cc(C)on4)c(Cl)c3)c2cc1OC`, the Potency was 33.2 µM (active). With `CC1=C[C@@H]2[C@@H]([C@@H](O)C[C@@]3(C)[C@H]2C[C@@H](C)[C@]3(O)C(=O)CO)[C@@]2(C)Cc3cnn(-c4ccccc4)c3C=C12` the Potency was 29.6 µM (active). For `CNc1nc(-c2ccc3c(N)n[nH]c3c2)cc(N2C[C@@H](C(=O)NC3CCCCC3)CC[C@@H]2C)n1`, the Potency was 20.9 µM (active).

Assay: qHTS of pediatric cancer cell lines to identify multiple opportunities for drug repurposing: Primary screen for MG 63 (6-TG R) cells (AID 1347105); also: nearly all actives have a fitted effect of over 50% in size; also: potency is read from the fitted curve at half-maximal effect
Settings: MG 63 (6-TG R) viability, CellTiter-Glo, 48 h; series mostly up to 46 µM
In short: as §1
For `CCCCCCOC(=O)N=C(N)c1ccc(NCc2nc3cc(C(=O)N(CCC(=O)OCC)c4ccccn4)ccc3n2C)cc1`, the Potency was “inactive”. For `c1cc(OCCN2CCCCC2)cc(-c2n[nH]c3ccc(-c4ncn[nH]4)cc23)c1`, the Potency was “inactive”. For `COc1ccc(-c2cc3nccn3c(Nc3ncccc3C(N)=O)n2)cc1OC`, the Potency was “inactive”. In the case of `CC(C)n1c(C=C[C@H](O)C[C@H](O)CC(=O)O)c(-c2ccc(F)cc2)c2ccccc21`, the Potency is reported as 1.48 µM (active). In the case of `OCCn1cc(-c2ccc3c(c2)CCC3=NO)c(-c2ccncc2)n1`, the Potency is reported as “inactive”. With `CN(C)c1ccc(-c2nc3ncc(Cl)c(N4CCN(CC(=O)Nc5nccs5)CC4)c3[nH]2)cc1` the Potency was “inactive”. In the case of `COc1ccc2c(c1)CC[C@H]1[C@@H]2CC[C@]2(C)[C@@H](NCCCCCCN3C(=O)C=CC3=O)CC[C@H]12`, the Potency is reported as “inactive”. In the case of `COc1cc(F)c(C(C)C)cc1-c1ccc(C(F)(F)F)cc1CN1C(=O)O[C@H](c2cc(C(F)(F)F)cc(C(F)(F)F)c2)[C@@H]1C`, the Potency is reported as “inactive”. With `CCCCn1c(=O)n(Cc2ccccc2F)c(=O)c2[nH]c(Cc3ccc(NC(C)=O)cc3)nc21` the Potency was 18.7 µM (active). With `CN1C(=O)C[C@H](C(=O)N[C@@H](Cc2cnc[nH]2)C(=O)N2CCC[C@@H]2C(N)=O)NC1=O` the Potency was “inactive”. In the case of `COc1cc(N2CCN(C)CC2)ccc1Nc1nc(N)c(C(=O)c2c(Cl)cccc2Cl)s1`, the Potency is reported as “inactive”. With `CCC(=O)NCC[C@@H]1CCc2ccc3c(c21)CCO3` the Potency was “inactive”. In the case of `CN(C)S(=O)(=O)c1ccc2c(c1)C(=Cc1cc3c([nH]1)CCCC3)C(=O)N2`, the Potency is reported as “inactive”. In the case of `COc1ccc(Cn2ccc3ccc(C(=O)NO)cc32)cc1`, the Potency is reported as “inactive”. In the case of `Nc1ccn([C@@H]2O[C@H](CO)[C@@H](O)[C@H]2O)c(=O)n1`, the Potency is reported as “inactive”. With `CC1C(=O)OC2C(O)C34C5CC(C(C)(C)C)C36C(OC(=O)C6O)OC4(C(=O)O5)C12O` (stereo not given) the Potency was “inactive”. With `C=CC[N+]1([C@H]2C[C@H]3[C@@H]4CC[C@H]5C[C@H](O)[C@@H](N6CCOCC6)C[C@]5(C)[C@@H]4CC[C@]3(C)[C@H]2OC(C)=O)CCCC1` the Potency was “inactive”. For `C[C@H]1COC2=C1C(=O)C(=O)c1c2ccc2c1CCCC2(C)C`, the Potency was “inactive”. With `Cc1csc(-c2nnc(Nc3ccc(Oc4ncccc4-c4ccnc(N)n4)cc3)c3ccccc23)c1` the Potency was “inactive”. In the case of `CNC(=O)[C@H](Cc1ccccc1)NC(=O)[C@H](CC(C)C)[C@H](CSc1cccs1)C(=O)NO`, the Potency is reported as “inactive”. In the case of `CNc1nc(-c2ccc3c(N)n[nH]c3c2)cc(N2C[C@@H](C(=O)NC3CCCCC3)CC[C@@H]2C)n1`, the Potency is reported as 3.72 µM (active).

Assay: qHTS of pediatric cancer cell lines to identify multiple opportunities for drug repurposing: Primary screen for control Hh wild type fibroblast cells (AID 1347106);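 also: a drop in luminescence marks cytotoxicity and a rise apparent proliferation; nearly all actives have a fitted effect of over 55% in size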
Settings: Hh wild-type fibroblast viability, CellTiter-Glo luminescence, 48 h; series mostly up to 46 µM
In short: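 Viability after 48 h compound treatment at 37C, 500-1,000 cells/well, read as ATP luminescence with CellTiter-Glo. Primary screens used 11-point (MIPE, 0.78 nM-46 µM) or 8-point (NPC, 0.59 nM-46 µM) final concentrations; follow-up screens used 11-point dilutions.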
With `O=C(c1ccc(C=Cc2n[nH]c3ccccc23)cc1)N1CCNCC1` the Potency was “inactive”. With `COc1cc2c(cc1OC)[C@@H]1Cc3ccc(OC)c(OC)c3CN1CC2` the Potency was “inactive”. In the case of `CCCCCCOC(=O)N=C(N)c1ccc(NCc2nc3cc(C(=O)N(CCC(=O)OCC)c4ccccn4)ccc3n2C)cc1`, the Potency is reported as “inactive”. For `c1cc(OCCN2CCCCC2)cc(-c2n[nH]c3ccc(-c4ncn[nH]4)cc23)c1`, the Potency was “inactive”. In the case of `COc1ccc(-c2cc3nccn3c(Nc3ncccc3C(N)=O)n2)cc1OC`, the Potency is reported as “inactive”. With `COc1ccc2c(c1)CC[C@H]1[C@@H]2CC[C@]2(C)[C@@H](NCCCCCCN3C(=O)C=CC3=O)CC[C@H]12` the Potency was “inactive”. With `COC(=O)N1CCN(Cc2cccc(NC(=O)Nc3ccc(C)nc3)c2F)CC1` the Potency was “inactive”. With `CN1CCN(c2cccc(Nc3nc4c(-c5ccc(S(C)(=O)=O)cc5)cccn4n3)c2)CC1` the Potency was “inactive”. For `Cc1ccc(C(=O)N(CCCN)[C@@H](c2nc3cc(Cl)ccc3c(=O)n2Cc2ccccc2)C(C)C)cc1`, the Potency was “inactive”. In the case of `COc1cc(F)c(C(C)C)cc1-c1ccc(C(F)(F)F)cc1CN1C(=O)O[C@H](c2cc(C(F)(F)F)cc(C(F)(F)F)c2)[C@@H]1C`, the Potency is reported as “inactive”. With `CCCCn1c(=O)n(Cc2ccccc2F)c(=O)c2[nH]c(Cc3ccc(NC(C)=O)cc3)nc21` the Potency was “inactive”. For `CN1C(=O)C[C@H](C(=O)N[C@@H](Cc2cnc[nH]2)C(=O)N2CCC[C@@H]2C(N)=O)NC1=O`, the Potency was “inactive”. For `COc1cc(N2CCN(C)CC2)ccc1Nc1nc(N)c(C(=O)c2c(Cl)cccc2Cl)s1`, the Potency was “inactive”. For `COc1ccc(Cn2ccc3ccc(C(=O)NO)cc32)cc1`, the Potency was “inactive”. For `Nc1ccn([C@@H]2O[C@H](CO)[C@@H](O)[C@H]2O)c(=O)n1`, the Potency was “inactive”. In the case of `CC1C(=O)OC2C(O)C34C5CC(C(C)(C)C)C36C(OC(=O)C6O)OC4(C(=O)O5)C12O` (stereo not given), the Potency is reported as “inactive”. With `C=CC[N+]1([C@H]2C[C@H]3[C@@H]4CC[C@H]5C[C@H](O)[C@@H](N6CCOCC6)C[C@]5(C)[C@@H]4CC[C@]3(C)[C@H]2OC(C)=O)CCCC1` the Potency was “inactive”. In the case of `C[C@H]1COC2=C1C(=O)C(=O)c1c2ccc2c1CCCC2(C)C`, the Potency is reported as “inactive”. With `C[C@@H]1CC=CC=CC=CC=C[C@@H](O[C@@H]2O[C@H](C)[C@@H](O)[C@H](N)[C@H]2O)C[C@@H]2O[C@](O)(C[C@@H](O)C[C@@H]3O[C@@H]3C=CC(=O)O1)C[C@H](O)[C@@H]2C(=O)O` the Potency was “inactive”. For `N#CC(c1ccnc(NCCc2cccnc2)n1)c1nc2ccccc2s1` (stereo not given), the Potency was “inactive”. In the case of `Cc1csc(-c2nnc(Nc3ccc(Oc4ncccc4-c4ccnc(N)n4)cc3)c3ccccc23)c1`, the Potency is reported as “inactive”. With `CNC(=O)[C@H](Cc1ccccc1)NC(=O)[C@H](CC(C)C)[C@H](CSc1cccs1)C(=O)NO` the Potency was “inactive”. In the case of `CNc1nc(-c2ccc3c(N)n[nH]c3c2)cc(N2C[C@@H](C(=O)NC3CCCCC3)CC[C@@H]2C)n1`, the Potency is reported as “inactive”.
